# Source: PubChem BioAssay (NCATS)
# Results filed as inconclusive are left out. A call without a number means that no potency is given here. Values without a mark were called inactive. Calls of active or inactive are those of the source. Calls come from the whole dose curve; as a rule, active = well fitted inhibition curve with a large enough effect; inconclusive = small, poorly fitted or top-dose-only effect; inactive = flat fitted curve, though single readings scatter.
# What was measured:
# [1] = qHTS profiling for inhibitors of Plasmodium falciparum proliferation (AID 504749); note: nearly all actives have a fitted effect of over 60% in size; details: P. falciparum in erythrocytes, SYBR Green DNA, 72 h
# In short: (§1)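 SYBR Green fluorescence (ex 485 nm, em 535 nm) reports parasite DNA after 72 h compound exposure of infected red cells at 0.3% parasitemia, 2.5% hematocrit; signal normalized to 0.29 uM artemisinin and vehicle wells.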
# [2] = system: 3D7; assay: as above; details: P. falciparum in erythrocytes, SYBR Green DNA, 72 h; series mostly up to 28.7 µM
# In short: as §1
# [3] = system: 7G8; assay: as above; details: P. falciparum in erythrocytes, SYBR Green DNA, 72 h; series mostly up to 28.7 µM
# In short: as §1
# [4] = system: AA1029; assay: as above; details: P. falciparum in erythrocytes, SYBR Green DNA, 72 h; series mostly up to 28.7 µM
# In short: as §1
# [5] = system: AS120; assay: as above; details: P. falciparum in erythrocytes, SYBR Green DNA, 72 h; series mostly up to 28.7 µM
# In short: as §1
# [6] = system: ATS189; assay: as above; details: P. falciparum in erythrocytes, SYBR Green DNA, 72 h; series mostly up to 28.7 µM
# In short: as §1
# [7] = system: ATS95; assay: as above; details: P. falciparum in erythrocytes, SYBR Green DNA, 72 h; series mostly up to 28.7 µM
# In short: as §1
# [8] = system: C2A; assay: as above; details: P. falciparum in erythrocytes, SYBR Green DNA, 72 h; series mostly up to 28.7 µM
# In short: as §1
# [9] = system: CP185; assay: as above; details: P. falciparum in erythrocytes, SYBR Green DNA, 72 h; series mostly up to 28.7 µM
# In short: as §1
# [10] = system: CP191; assay: as above; details: P. falciparum in erythrocytes, SYBR Green DNA, 72 h; series mostly up to 28.7 µM
# In short: as §1
# [11] = system: CP217; assay: as above; details: P. falciparum in erythrocytes, SYBR Green DNA, 72 h; series mostly up to 28.7 µM
# In short: as §1
# [12] = system: CP192; assay: as above; details: P. falciparum in erythrocytes, SYBR Green DNA, 72 h; series mostly up to 28.7 µM
# In short: as §1
# [13] = system: CP194; assay: as above; details: P. falciparum in erythrocytes, SYBR Green DNA, 72 h; series mostly up to 28.7 µM
# In short: as §1
# [14] = system: CP201; assay: as above; details: P. falciparum in erythrocytes, SYBR Green DNA, 72 h; series mostly up to 28.7 µM
# In short: as §1
# [15] = system: CP211; assay: as above; details: P. falciparum in erythrocytes, SYBR Green DNA, 72 h; series mostly up to 28.7 µM
# In short: as §1
# [16] = system: CP215; assay: as above; details: P. falciparum in erythrocytes, SYBR Green DNA, 72 h; series mostly up to 28.7 µM
# In short: as §1
# [17] = system: CP203; assay: as above; details: P. falciparum in erythrocytes, SYBR Green DNA, 72 h; series mostly up to 28.7 µM
# In short: as §1
# [18] = at 28.7 µM (top of the series), parasite line A
# [19] = at 28.7 µM (top of the series), parasite line B
# Potency is the fitted concentration of half-maximal effect.
compound,measurement,setting,value
Cc1ncc(CO)c(C=O)c1O,"activity, negative = inhibition",[1]; [18],0.609%
same,"activity, negative = inhibition",[1]; [19],9.9%
same,Potency,[2],inactive
same,Potency,[3],inactive
same,Potency,[4],inactive
same,Potency,[5],inactive
same,Potency,[6],inactive
same,Potency,[7],inactive
same,Potency,[8],inactive
same,Potency,[9],inactive
same,Potency,[10],inactive
same,Potency,[11],inactive
CCc1ccc(C(=O)C(C)CN2CCCCC2)cc1 (stereo not drawn),"activity, negative = inhibition",[1]; [18],2.55%
same,"activity, negative = inhibition",[1]; [19],6.09%
same,Potency,[2],inactive
same,Potency,[3],inactive
same,Potency,[4],inactive
same,Potency,[5],inactive
same,Potency,[6],inactive
same,Potency,[7],inactive
same,Potency,[8],inactive
same,Potency,[9],inactive
same,Potency,[10],inactive
same,Potency,[12],inactive
same,Potency,[13],inactive
same,Potency,[14],inactive
same,Potency,[15],inactive
same,Potency,[16],inactive
same,Potency,[11],inactive
CC(=O)Nc1ccc(S(=O)(=O)Nc2ccc([N+](=O)[O-])cc2)cc1,"activity, negative = inhibition",[1]; [18],-0.674%
same,"activity, negative = inhibition",[1]; [19],0.755%
same,Potency,[2],inactive
same,Potency,[3],inactive
same,Potency,[4],inactive
same,Potency,[5],inactive
same,Potency,[6],inactive
same,Potency,[7],inactive
same,Potency,[8],inactive
same,Potency,[9],inactive
same,Potency,[10],inactive
same,Potency,[12],inactive
same,Potency,[13],inactive
same,Potency,[14],inactive
same,Potency,[15],inactive
same,Potency,[16],inactive
same,Potency,[11],inactive
CC(=O)NO,"activity, negative = inhibition",[1]; [18],-5.99%
same,"activity, negative = inhibition",[1]; [19],17.5%
same,Potency,[2],inactive
same,Potency,[3],inactive
same,Potency,[4],inactive
same,Potency,[5],inactive
same,Potency,[6],inactive
same,Potency,[7],inactive
same,Potency,[8],inactive
same,Potency,[9],inactive
same,Potency,[10],inactive
same,Potency,[12],inactive
same,Potency,[13],inactive
same,Potency,[17],inactive
same,Potency,[15],inactive
same,Potency,[16],inactive
same,Potency,[11],inactive
O=C(Nc1ncc([N+](=O)[O-])s1)c1cccs1,"activity, negative = inhibition",[1]; [18],5.2%
same,"activity, negative = inhibition",[1]; [19],-2.66%
same,Potency,[2],inactive
same,Potency,[3],inactive
same,Potency,[4],inactive
same,Potency,[5],inactive
same,Potency,[6],inactive
same,Potency,[7],inactive
same,Potency,[8],inactive
same,Potency,[9],inactive
same,Potency,[10],inactive
same,Potency,[12],inactive
same,Potency,[13],inactive
same,Potency,[14],inactive
same,Potency,[15],inactive
same,Potency,[16],inactive
same,Potency,[11],inactive
O=C(Nc1ccc([N+](=O)[O-])cc1)Nc1ccc([N+](=O)[O-])cc1,"activity, negative = inhibition",[1]; [18],3.88%
same,"activity, negative = inhibition",[1]; [19],-6.66%
same,Potency,[2],7.08 µM (active)
same,Potency,[3],1.41 µM (active)
same,Potency,[4],inactive
same,Potency,[5],inactive
same,Potency,[6],inactive
same,Potency,[7],inactive
same,Potency,[8],inactive
same,Potency,[9],inactive
same,Potency,[10],inactive
same,Potency,[12],inactive
same,Potency,[13],inactive
same,Potency,[14],inactive
same,Potency,[17],inactive
same,Potency,[15],inactive
same,Potency,[11],inactive
Nc1ccc(S(=O)(=O)Nc2cnc3ccccc3n2)cc1,"activity, negative = inhibition",[1]; [18],-3.4%
same,"activity, negative = inhibition",[1]; [19],-11.6%
same,Potency,[2],inactive
same,Potency,[3],inactive
same,Potency,[4],inactive
same,Potency,[5],inactive
same,Potency,[6],inactive
same,Potency,[7],inactive
same,Potency,[8],inactive
same,Potency,[9],inactive
same,Potency,[10],inactive
same,Potency,[12],inactive
same,Potency,[13],inactive
same,Potency,[14],inactive
same,Potency,[17],inactive
same,Potency,[15],inactive
same,Potency,[11],inactive
Oc1ccccc1C=NCc1ccccc1,"activity, negative = inhibition",[1]; [18],2.18%
same,"activity, negative = inhibition",[1]; [19],-16.9%
same,Potency,[2],inactive
same,Potency,[3],inactive
same,Potency,[4],inactive
same,Potency,[5],inactive
same,Potency,[6],inactive
same,Potency,[7],inactive
same,Potency,[8],inactive
same,Potency,[9],inactive
same,Potency,[10],inactive
same,Potency,[12],inactive
same,Potency,[13],inactive
same,Potency,[14],inactive
same,Potency,[15],inactive
same,Potency,[16],inactive
same,Potency,[11],inactive
O=C(O)Cc1csc(-c2ccc(Cl)cc2)n1,"activity, negative = inhibition",[1]; [18],1.5%
same,"activity, negative = inhibition",[1]; [19],8.07%
same,Potency,[2],inactive
same,Potency,[3],inactive
same,Potency,[4],inactive
same,Potency,[5],inactive
same,Potency,[6],inactive
same,Potency,[7],inactive
same,Potency,[8],inactive
same,Potency,[9],inactive
same,Potency,[10],inactive
same,Potency,[12],inactive
same,Potency,[13],inactive
same,Potency,[14],inactive
same,Potency,[15],inactive
same,Potency,[16],inactive
same,Potency,[11],inactive
Cc1ccccc1OCC(O)CO (stereo not drawn),"activity, negative = inhibition",[1]; [18],13.7%
same,"activity, negative = inhibition",[1]; [19],2.74%
same,Potency,[2],inactive
same,Potency,[3],inactive
same,Potency,[4],inactive
same,Potency,[5],inactive
same,Potency,[6],inactive
same,Potency,[7],inactive
same,Potency,[8],inactive
same,Potency,[9],inactive
same,Potency,[10],inactive
same,Potency,[12],inactive
same,Potency,[13],inactive
same,Potency,[14],inactive
same,Potency,[15],inactive
same,Potency,[16],inactive
same,Potency,[11],inactive
C[N+]1(CC2COC(c3ccccc3)(C3CCCCC3)O2)CCCCC1 (stereo not drawn),Potency,[1]; parasite line A,2.82 µM (active)
same,Potency,[1]; parasite line B,4.47 µM (active)
same,Potency,[2],7.08 µM (active)
same,Potency,[3],2.51 µM (active)
same,Potency,[4],5.01 µM (active)
same,Potency,[5],7.08 µM (active)
same,Potency,[6],8.91 µM (active)
same,Potency,[7],6.31 µM (active)
same,Potency,[8],10 µM (active)
same,Potency,[9],5.01 µM (active)
same,Potency,[10],5.62 µM (active)
same,Potency,[12],4.78 µM (active)
same,Potency,[13],6.01 µM (active)
same,Potency,[14],10.7 µM (active)
same,Potency,[15],4.78 µM (active)
same,Potency,[16],5.36 µM (active)
same,Potency,[11],8.91 µM (active)
CC(=O)NC(=O)c1ccccc1O,"activity, negative = inhibition",[1]; [18],-1.16%
same,"activity, negative = inhibition",[1]; [19],7.59%
same,Potency,[2],inactive
same,Potency,[3],inactive
same,Potency,[4],inactive
same,Potency,[5],inactive
same,Potency,[6],inactive
same,Potency,[7],inactive
same,Potency,[8],inactive
same,Potency,[9],inactive
same,Potency,[10],inactive
same,Potency,[12],inactive
same,Potency,[13],inactive
same,Potency,[14],inactive
same,Potency,[17],inactive
same,Potency,[16],inactive
same,Potency,[11],inactive
CC[C@H](c1ccc(O)cc1)[C@@H](CC)c1ccc(O)cc1,"activity, negative = inhibition","[1]; at 12.8 µM (top of the series), parasite line A",-8.43%
same,"activity, negative = inhibition","[1]; at 12.8 µM (top of the series), parasite line B",3.18%
same,Potency,[2],inactive
same,Potency,[3],inactive
same,Potency,[4],inactive
same,Potency,[5],inactive
same,Potency,[6],inactive
same,Potency,[7],inactive
same,Potency,[8],inactive
same,Potency,[9],inactive
same,Potency,[10],inactive
same,Potency,[12],inactive
same,Potency,[13],inactive
same,Potency,[14],inactive
same,Potency,[17],inactive
same,Potency,[16],inactive
same,Potency,[11],inactive
Cc1ccc(O)c([C@H](CCN(C(C)C)C(C)C)c2ccccc2)c1,Potency,[1]; parasite line A,7.08 µM (active)
same,Potency,[1]; parasite line B,3.98 µM (active)
same,Potency,[2],6.31 µM (active)
same,Potency,[3],1 µM (active)
same,Potency,[4],3.16 µM (active)
same,Potency,[5],2.51 µM (active)
same,Potency,[6],3.98 µM (active)
same,Potency,[7],3.55 µM (active)
same,Potency,[8],11.2 µM (active)
same,Potency,[9],10 µM (active)
same,Potency,[10],7.08 µM (active)
same,Potency,[12],13.5 µM (active)
same,Potency,[13],5.36 µM (active)
same,Potency,[14],13.5 µM (active)
same,Potency,[15],9.53 µM (active)
same,Potency,[16],6.75 µM (active)
same,Potency,[11],5.01 µM (active)
